Results on 93 compounds are retold here after PubChem BioAssay AID1619 (SRMLSC, 2009).

About 830 (0.38%) of roughly 220,000 compounds were called active. A selection follows. Measured potencies and affinities stand elsewhere. Unmarked numbers belong to inactive results.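 The calls were made as follows: active = compound inhibiting the enzyme by more than half at any dose during confirmatory dose-response retesting; inconclusive = strong single-dose inhibitors picked by rank but not retested; inactive = the rest.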

Sequence of Leucine aminopeptidase (Plasmodium falciparum (isolate 3D7)) (Q8IL11 whole entry, looked up): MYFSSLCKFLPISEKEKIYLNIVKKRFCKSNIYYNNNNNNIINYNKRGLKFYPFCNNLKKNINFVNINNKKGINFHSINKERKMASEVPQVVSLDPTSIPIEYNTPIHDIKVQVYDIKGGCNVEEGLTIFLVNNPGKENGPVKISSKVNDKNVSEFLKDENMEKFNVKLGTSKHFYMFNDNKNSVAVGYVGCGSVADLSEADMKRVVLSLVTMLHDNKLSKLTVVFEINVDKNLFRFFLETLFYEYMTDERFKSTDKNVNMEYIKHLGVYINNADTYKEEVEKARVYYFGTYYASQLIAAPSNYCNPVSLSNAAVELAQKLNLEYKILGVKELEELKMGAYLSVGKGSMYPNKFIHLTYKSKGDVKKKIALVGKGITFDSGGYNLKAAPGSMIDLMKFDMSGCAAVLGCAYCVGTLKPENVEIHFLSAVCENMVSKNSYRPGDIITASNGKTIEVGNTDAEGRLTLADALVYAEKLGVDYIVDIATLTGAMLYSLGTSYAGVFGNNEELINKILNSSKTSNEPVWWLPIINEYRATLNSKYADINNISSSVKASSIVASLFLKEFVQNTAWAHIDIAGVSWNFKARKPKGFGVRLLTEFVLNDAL

This assay concerns the target Leucine aminopeptidase (Plasmodium falciparum (isolate 3D7)) (UniProt Q8IL11). Briefly: P. falciparum M17LAP inhibitors, primary screen, biochemical, fluorogenic H-Leu-NHMec substrate, 1536-well (AID 1619).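 Also: plate controls were full reaction with DMSO carrier for no effect and no enzyme background for full effect.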 Particulars: recombinant M17LAP, H-Leu-NHMec fluorogenic kinetic assay; at 30 µM; stronger effect = higher value.
For the compound `O=C(NNC(=O)c1cccc2ccccc12)c1ccc(-c2ccccc2)cc1`, the inhibition was -1.51%.

For the compound `CCCCOC(=O)c1ccc(NC(=O)C(=O)NCCN(C)C)cc1`, the inhibition was 4.81%.

For the compound `Cn1cnc([N+](=O)[O-])c1Oc1cccc(O)c1`, the inhibition was -5.34%.

As to `Cc1noc(NS(=O)(=O)c2ccc(NC(=O)CSc3nc4ccccc4[nH]3)cc2)c1C`, the inhibition is -54.8%.

`Cc1cc(NS(=O)(=O)c2ccc(NC(=O)Nc3ccccc3)cc2)no1`: the inhibition was 53.6%.

As for `Cc1cc(C)nc(SCC(=O)Nc2ccc(S(=O)(=O)Nc3ncccn3)cc2)n1`, the inhibition was 0.08%.

Turning to `Cc1noc(NS(=O)(=O)c2ccc(NC(=O)CSc3ncccn3)cc2)c1C`, the inhibition is -8.95%.

In the case of `O=C(CSc1ccccc1)Nc1ccc(S(=O)(=O)Nc2ncccn2)cc1`, the inhibition was 4.72%.

Turning to `Cc1cc(C)nc(NC(=O)CSc2nc3ccccc3s2)n1`, the inhibition was -0.55%.

For the compound `Cc1cc(NS(=O)(=O)c2ccc(NC(=O)Nc3cccc(Cl)c3)cc2)no1`, the inhibition is 41%.

Regarding `O=C(CSc1nc2ccccc2s1)Nn1cnnc1`, the inhibition was 6.17%.

With `Cc1nn(-c2ccccc2)c(Cl)c1/C=C(\C#N)C(=O)NC(C)C`, the inhibition is 0.39%.

Regarding `COCc1cc(C)nc(N/N=C/c2ccc(Cl)c(Cl)c2)c1C#N`, the inhibition was -7.61%.

For `O=[N+]([O-])c1ccc(Nc2c3ccccc3nc3ccccc23)cc1`, the inhibition is -29.4%.

Take `Cc1ccc(NC(=O)CN2C(=O)N/C(=C\c3cccnc3)C2=O)cc1`: the inhibition was 2.33%.

Consider `Cc1ccc(Cn2c(SCc3cccnc3)nc3c2c(=O)n(C)c(=O)n3C)cc1`, for which the inhibition is 5.09%.

With `CC(=O)Nc1ccc(NC(=O)CN(c2cccc(C)c2)S(C)(=O)=O)cc1`, the inhibition is 1.19%.

Regarding `CCc1cccc(NC(=O)CCc2nc(-c3cccs3)no2)c1`, the inhibition is 17.6%.

For `CCNC(=S)Nc1ccc(Cl)c([N+](=O)[O-])c1`, the inhibition was -6.59%.

Consider `NC(=O)CC(NC(=O)Cc1ccc(Br)cc1)c1ccc(NCc2ccc(F)c(F)c2)c([N+](=O)[O-])c1` (stereo not drawn), for which the inhibition was -2.21%.

With `Cc1noc(NS(=O)(=O)c2ccc(N/C=C/C(=O)c3ccc(F)cc3)cc2)c1C`, the inhibition is 20.6%.

`Cc1noc(NS(=O)(=O)c2ccc(NC(=O)CSc3n[nH]c(-c4ccccc4)n3)cc2)c1C`: the inhibition is -60.9%.

As for `Cc1cc(C)c(C(=O)Nc2ccc(S(=O)(=O)Nc3onc(C)c3C)cc2)c(C)c1`, the inhibition is -10.6%.

On to `Cc1noc(NS(=O)(=O)c2ccc(N/C=C/C(=O)c3ccc4c(c3)OCO4)cc2)c1C`, for which the inhibition was 36.4%.

Regarding `Cc1cc(C)nc(SCC(=O)Nc2ccc(S(=O)(=O)Nc3onc(C)c3C)cc2)n1`, the inhibition is -13.9%.

`Cc1cc(C(=O)Nc2ccc(S(=O)(=O)Nc3onc(C)c3C)cc2)c(C)o1`: the inhibition is -21.9%.

As for `CCSc1cnn(-c2ccccc2)c(=O)c1SCC`, the inhibition was 9.04%.

In the case of `Cc1ccc(C(=O)O)cc1NC(=O)C1CCCN1S(=O)(=O)c1cccc2nsnc12` (stereo not drawn), the inhibition is -2.3%.

As to `CC(=O)Nc1ccccc1OCC(=O)NC(C)c1ccc(F)cc1` (stereo not drawn), the inhibition was 7.52%.

Take `CCOC(=O)c1oc2ccccc2c1NC(=O)c1ccc(S(=O)(=O)N2CCCC2)cc1`: the inhibition was -6.8%.

Regarding `S=c1[nH]nc(-c2cc(-c3ccccc3)n[nH]2)n1/N=C/c1ccc(Cl)cc1`, the inhibition was 1.35%.

`O=C(Nc1ccc(Cl)cc1)c1csc(-c2ccccc2)n1`: the inhibition was -10.4%.

Take `CC(C)OC(=O)/C(C#N)=C/c1cn(C)c2ccccc12`: the inhibition is -3.85%.

Take `COCc1[nH]nc2c1C1(CCSCC1)C(C#N)=C(N)O2`: the inhibition was 11.4%.

As for `CC(=O)N1CCC2(CC1)C(C#N)=C(N)Oc1n[nH]c(C)c12`, the inhibition is 8.86%.

Take `Cc1ccc(SCc2[nH]nc3c2C2(C(=O)Nc4ccc(F)cc42)C(C#N)=C(N)O3)cc1` (stereo not drawn): the inhibition was 10.5%.

Turning to `CC(=O)N1CCC2(CC1)C(C#N)=C(N)Oc1n[nH]c(C(F)(F)F)c12`, the inhibition was -15.9%.

For the compound `CCCC(=O)Nc1ccc(C(=O)NN2C(=O)c3ccccc3C2=O)cc1`, the inhibition is -2.16%.

On to `O=C(c1ccccn1)N(Cc1ccco1)C1(C(=O)NC2CCCCC2)CCCCC1`, for which the inhibition is 1.03%.

Take `CC1CCCCN1CC(=O)Nc1cc(S(=O)(=O)N2CCOCC2)ccc1N1CCCC1` (stereo not drawn): the inhibition was 4.92%.

`Cc1ccc(NC(=O)N2CCCCC2)cc1NC(=O)N1CCCCC1`: the inhibition was -2.13%.

As for `CC1CC(CC(=O)Nc2nc(-c3ccccc3)cs2)C(=O)O1` (stereo not drawn), the inhibition is 2.05%.

For the compound `CC1(C)CC(CC(=O)NNc2nc(-c3ccccc3)cs2)C(=O)O1` (stereo not drawn), the inhibition was 12.7%.

Consider `C/C(CC1CC(COCC(C)C)OC1=O)=N\Nc1nc(-c2ccccc2)cs1` (stereo not drawn), for which the inhibition is 10.7%.

Take `CC1CC(CC(=O)NNc2nc(-c3ccccc3)cs2)C(=O)O1` (stereo not drawn): the inhibition was 12.5%.

As for `O=C(CN(Cc1ccco1)S(=O)(=O)c1ccccc1)N/N=C/c1ccccc1C(=O)O`, the inhibition is 38.3%.

Turning to `CCOc1cc(C(=O)OCC(=O)Nc2cc(C)on2)ccc1OCC(C)C`, the inhibition was -3.97%.

As for `Cc1ccccc1NC(=O)Cn1nnc(-c2ccc(N3CCOCC3)cc2)n1`, the inhibition was 2.77%.

For `COc1ccccc1N(CC(=O)Nc1cc(C)on1)S(=O)(=O)c1ccc(Cl)cc1`, the inhibition is -0.47%.

As for `NC(=O)[C@@H]1CCCN1Cc1nc(-c2cccs2)no1`, the inhibition was -3.71%.

Regarding `C=CCN1C=C/C(=C\C=C(C#N)C#N)c2ccccc21`, the inhibition is -9.06%.

Consider `CCOC(=O)/C(C#N)=C\N(C)C`, for which the inhibition was 5.6%.

For the compound `CCOC(=O)/C(C#N)=C/C=C1/C=CC=CN1C`, the inhibition is 20%.

As to `CCCN1C=CC(=CC=C(C#N)C#N)C=C1`, the inhibition is 40.8%.

For the compound `CCOC(=O)/C(C#N)=C\c1ccc(CC)s1`, the inhibition is 14.8%.

On to `CCOC(=O)/C(C#N)=C/N=c1ccc(C)cn1C`, for which the inhibition is 12.6%.

With `CCOC(=O)/C(C#N)=C/C=C1\C=Cc2ccccc2N1CC`, the inhibition was 1.1%.

On to `CCCCCCN1C=CC(=C/C=C(\C#N)C(=O)OCC)C=C1`, for which the inhibition was -2.08%.

`CCOC(=O)c1nnn(-c2nonc2-n2cccc2)c1CCl`: the inhibition was 7.36%.

For the compound `COC(=O)CN(c1ccccc1OC)S(=O)(=O)c1ccccc1`, the inhibition is -2.64%.

With `Cc1ccc(C)c(NC2=C(Cl)C(=O)OC2OC(C)C)c1` (stereo not drawn), the inhibition was -15.8%.

On to `CC(=O)N1CCC(N(C(=O)Nc2ccc(F)cc2)C2CCCC2)CC1`, for which the inhibition was 11%.

As for `CC(C)(C)c1ccc(C(=O)c2c[nH]c(C(=O)NCC3CCCO3)c2)cc1` (stereo not drawn), the inhibition was -3.09%.

As for `NC(=O)c1ncc(C(F)(F)F)cc1Oc1cccc(C(F)(F)F)c1`, the inhibition was -2.19%.

For the compound `Cc1cc(C)nc(NC(=O)C2c3ccccc3Oc3ccccc32)n1`, the inhibition was 5.07%.

As for `CCN(CC)CCNc1nc(-c2cccs2)c(CC(=O)O)s1`, the inhibition was 0.71%.

For the compound `CCCc1cc(C(=O)Nc2sc(C)c(CC)c2C#N)no1`, the inhibition was 3.41%.

Take `COC(=O)C1=C(C)N(Cc2ccccc2)C(=O)/C1=C\c1ccco1`: the inhibition was 23.3%.

In the case of `O=C(Nc1ccc(O)cc1)c1ccc2c(c1)C(=O)N(Cc1ccco1)C2=O`, the inhibition was 13.2%.

As for `O=C(NNC(=O)c1ccccc1O)c1ccco1`, the inhibition is 20.5%.

`O=C(CN1C(=O)S/C(=C\c2ccccc2)C1=O)NNC(=O)c1ccccc1O`: the inhibition is 9.15%.

For `O=C(CSc1nnc(-c2ccccc2)n1Cc1ccccc1)NNC(=O)c1ccccc1O`, the inhibition was 10.4%.

For `O=C1/C(=C\c2ccco2)SC(=S)N1Cc1ccccc1`, the inhibition is 21.4%.

Consider `O=C(Nc1ccc(O)cc1C(=O)O)c1ccc2c(c1)C(=O)N(Cc1ccco1)C2=O`, for which the inhibition is -9.39%.

`O=C(O)c1ccc(COc2ccccc2/C=C2\NC(=O)N(Cc3ccccc3)C2=O)cc1`: the inhibition is 20.1%.

For the compound `Cc1cccc(C(=O)NCCC(=O)Nc2nc(C)c(Cc3ccc4c(c3)OCO4)s2)c1`, the inhibition was -0.81%.

With `CC(C)NC(=S)N1CCN(c2ncccn2)CC1`, the inhibition is -3.12%.

Take `COc1ccc(C(=O)NC2CCN(C(=S)Nc3ccc(C)cc3)CC2)cc1`: the inhibition is 3.35%.

For the compound `O=C(NC(Cc1ccccc1)C(=O)NC1CC1)OCc1ccccc1` (stereo not drawn), the inhibition is 9.99%.

With `CCCOc1ccc(OCCSc2nnc(N)s2)cc1`, the inhibition was -4.02%.

With `Cc1cc(C)c(/C=N/NC(=O)c2nnn(-c3nonc3N)c2COc2ccc(F)cc2)c(C)c1`, the inhibition was 11.6%.

As to `CC(=O)Nc1nc(COc2ccccc2)cs1`, the inhibition is -12.2%.

With `O=[N+]([O-])c1ccc(N2CCN(S(=O)(=O)c3ccccc3)CC2)cc1NCCN1CCOCC1`, the inhibition is -0.09%.

`CCOC(=O)c1cc(NC(=O)c2cccnc2)ccc1N1CCOCC1`: the inhibition was -6.5%.

With `Cc1ccnc(SCC(=O)N2CCCc3ccccc32)n1`, the inhibition was -6.82%.

As to `O=S(=O)(Nc1cccc2c1CCCC2)c1cccc(C(F)(F)F)c1`, the inhibition is -8.32%.

For the compound `COc1ccc([N+](=O)[O-])cc1NC(=O)Cc1ccc(Cl)cc1`, the inhibition is 8.59%.

Take `COc1cc([N+](=O)[O-])ccc1NC(=O)Cc1ccc(C)cc1`: the inhibition was -2.2%.

Consider `CC(=O)c1ccc(NC(=O)CSc2nnc(-c3ccco3)c(-c3ccco3)n2)cc1`, for which the inhibition was 22.5%.

In the case of `Cc1ccccc1NC(=O)CSc1nnc(-c2ccco2)c(-c2ccco2)n1`, the inhibition was 42.7%.

Take `Cc1ccc(NC(=O)CSc2nnc(-c3ccco3)c(-c3ccco3)n2)cc1`: the inhibition is 53.2%.

Regarding `Cc1cccc(NC(=O)CSc2nnc(-c3ccco3)o2)c1C`, the inhibition is 0.69%.

With `CC1CN(Cc2nnc(-c3ccccc3)o2)CC(C)O1` (stereo not drawn), the inhibition is 3.22%.
